The target in test [1] is Progesterone receptor (Homo sapiens) (UniProt P06401). Nature of the test: qHTS assay to identify small molecule agonists of the progesterone receptor (PR) signaling pathway (AID 1346784; calls by dose curve; note: nearly all actives have a fitted effect of over 30% in size). The method, boiled down: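 Fluorescence from LiveBLAzer B/G FRET substrate cleavage (2 hr, RT) reported PR activation in PR-UAS-bla HEK 293T cells treated 16 hr at 37C/5% CO2 with compounds; medium contained 2% charcoal-stripped FBS.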
(In general: In qHTS, concentration-response curves come from the screen itself.)

Test [2] has the same target. Nature of the test: qHTS assay to identify small molecule antagonists of the progesterone receptor (PR) signaling pathway (AID 1346795; active = well fitted inhibition curve with a large enough effect in the signal ratio in the repeat runs, not every such curve was filed as active; the % refers to the signal ratio; note: potency is the fitted concentration of half-maximal effect). The procedure, abridged:
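Fluorescence intensity measured 2 hr after adding beta-lactamase FRET substrate to PR-UAS-bla HEK293T cells that had been co-treated 16 hr with compound and 1 nM R5020 (final concentration) in 2% charcoal-stripped FBS.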

Test [3] can be described thus: qHTS assay to identify small molecule antagonists of the TGF-beta/Smad signaling pathway - cell viability counter screen (AID 1346824). Note: nearly all actives have a fitted effect of over 50% in size. The method, boiled down: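 SBE-bla HEK 293T cells, incubated overnight, then compound plus 0.25 ng/mL TGF-beta1 (stock added) for 5 hr at 37 C. Viability was read in the same wells by CellTiter-Glo luminescence after 30 min at room temperature.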

Test [4] in a line: qHTS assay to identify small molecule agonists of the TGF-beta/Smad signaling pathway - cell viability counter screen (AID 1346829). Note: top concentration of the series differs between compounds; nearly all actives have a fitted effect of over 45% in size. The method, boiled down: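 Same-well cytotoxicity: CellTiter-Glo added after the 2 hr room-temperature beta-lactamase substrate step, luminescence measured 30 min later; cells had 5 hr of compound at 37 C.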
Test [5] can be described thus: qHTS assay to identify small molecule agonists of the TGF-beta/Smad signaling pathway (AID 1346859; active = well fitted activation curve with a large enough effect in the signal ratio in the repeat runs, not every such curve was filed as active; the % refers to the signal ratio; note: series mostly up to about 77 µM). The procedure, abridged:
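After overnight seeding, SBE-bla HEK 293T cells are dosed with compounds in DMSO and kept 5 hr at 37 C, 5% CO2. LiveBLAzer-type FRET substrate is then applied for 2 hr at room temperature.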

Test [6] addresses Thyrotropin-releasing hormone receptor (Homo sapiens) (UniProt P34981). The experiment in a line: qHTS assay to identify small molecule antagonists of the thyrotropin-releasing hormone receptor (TRHR) signaling pathway (AID 1346877; active = well fitted inhibition curve with a large enough effect in the repeat runs, not every such curve was filed as active; note: series mostly up to about 51 µM). The method, boiled down:
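Kinetic fluorescence (3 min, 1 s resolution) following stimulation with TRH at 1 nM final; HEK293 cells bearing human TRHR; 5 min compound preincubation at RT; concentration-response over 15 points, triplicates.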

For test [7] the target is unchanged. The experiment in a line: qHTS assay to identify small molecule agonists of the thyrotropin-releasing hormone receptor (TRHR) signaling pathway (AID 1346891; calls by dose curve;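 note: HEK293 cells expressing TRHR with calcium dye readout; series mostly up to about 58 µM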). The method, boiled down:
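Compounds were tested as agonists at 15 concentrations, in triplicate, on TRHR-Hek293 cells; calcium-sensitive dye fluorescence was recorded for 3 min following addition.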

Test [8] can be described thus: Human pregnane X receptor (PXR) small molecule agonists, qHTS cell viability counter screen (AID 1346977). Note: nearly all actives have a fitted effect of over 50% in size. Note: potency is the fitted concentration of half-maximal effect. The method, boiled down:
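Viability counter screen: CellTiter-Fluor signal in PXR-Luc HepG2 cells, 24hr compound exposure, 37C, 5% CO2.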

Test [9] is described as follows: Caspase-3/7 induction in HepG2 cells by small molecules, qHTS assay (AID 1346978). Note: nearly all actives have a fitted effect of over 15% in size. The procedure, abridged: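 Wild-type HepG2 cells, 2,000/well, settled 5 hr at 37 C and 5% CO2, then compound-treated for 17 hr; caspase-3/7 activity read by luminescent Caspase-Glo 3/7 after 30 min at room temperature.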
Test [10] is described as follows: Caspase-3/7 induction in CHO-K1 cells by small molecules, qHTS cell viability counter screen (AID 1346979). Note: nearly all actives have a fitted effect of over 35% in size. Note: potency is the fitted concentration of half-maximal effect. The procedure, abridged:
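Viability readout by fluorescence (CellTiter-Fluor) on wild-type CHO-K1 cells exposed for 16hr at 37C and 5% CO2 to compounds delivered in DMSO; reagent incubated 1hr before reading.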

For test [11], the target named is Cytochrome P450 2D6 (Homo sapiens) (UniProt P10635). Nature of the test: Cytochrome P450 Family 2 Subfamily D Member 6 (CYP2D6) small molecule antagonists: luciferase reporter qHTS assay (AID 1671196). Note: nearly all actives have a fitted effect of over 50% in size. Note: potency is the fitted concentration of half-maximal effect. The method, boiled down: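 Test chemicals meet CYP2D6 plus proluciferin substrate (10 min, RT); NADPH regenerating solution then drives turnover for 1 h. Detection reagent halts the reaction; luminescence measured after 20 min.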
(In general: A reporter such as luciferase makes a cellular process visible.)

Test [12] deals with Cytochrome P450 2C19 (Homo sapiens) (UniProt P33261). The experiment in a line: Cytochrome P450 Family 2 Subfamily C Member 19 (CYP2C19) small molecule antagonists: luciferase reporter qHTS assay (AID 1671197). Note: nearly all actives have a fitted effect of over 65% in size. Note: potency is the fitted concentration of half-maximal effect. The procedure, abridged: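 Quantitative high-throughput screen of the Tox21 library using CYP2C19 with proluciferin substrate. Reaction: NADPH regeneration, 37C, 1 h, after 10 min compound preincubation at room temperature. Readout: luminescence.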

A short description of test [13]: qHTS assay to identify small molecule antagonists of the progesterone receptor (PR) signaling pathway - cell viability counter screen (AID 1346798). Note: series mostly up to about 92 µM; nearly all actives have a fitted effect of over 50% in size. The method, boiled down: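 CellTiter-Glo luminescence; PR-UAS-bla HEK293T, 3,000 cells/well; compound + R5020, 16 hr, 37C/5% CO2; 30 min RT before read.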
Test [14] can be described thus: qHTS assay to identify small molecule agonists of the progesterone receptor (PR) signaling pathway - cell viability counter screen (AID 1346799; calls by dose curve; note: nearly all actives have a fitted effect of over 45% in size). The method, boiled down:
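In parallel with the beta-lactamase readout, cytotoxicity toward PR-UAS-bla HEK293T cells was measured by CellTiter-Glo luminescence following 16 hr compound incubation in 2% charcoal-stripped FBS medium.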

A short description of test [15]: Caspase-3/7 induction in CHO-K1 cells by small molecules, qHTS assay (AID 1346980). Note: nearly all actives have a fitted effect of over 15% in size. The procedure, abridged: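 Wild-type CHO-K1 cells exposed to compounds for 17hr at 37 C, 5% CO2. Caspase-3/7 activity then measured by Caspase-Glo 3/7 luminescence after 30min at room temperature.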
Test [16] concerns the target Nuclear receptor subfamily 1 group I member 2 (Homo sapiens) (UniProt O75469). The experiment in a line: Human pregnane X receptor (PXR) small molecule agonists, qHTS assay (AID 1346982). Note: nearly all actives have a fitted effect of over 35% in size. Note: potency is the fitted concentration of half-maximal effect. The method, boiled down:
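Reporter HepG2 cells expressing PXR-Luc are cultured in charcoal-stripped FBS (5%), treated with compounds for 24 hr at 37 C, and assayed by ONE-Glo luminescence after 30 min at room temperature.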

Test [17] can be described thus: Caspase-3/7 induction in HepG2 cells by small molecules, qHTS cell viability counter screen (AID 1346981). Note: series mostly up to about 92 µM; nearly all actives have a fitted effect of over 30% in size. The procedure, abridged: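 In this quantitative HTS counter screen, compounds delivered in DMSO were left on unmodified HepG2 cells for 16 hr at 37 C. Viability was then determined fluorometrically with CellTiter-Fluor, in parallel with caspase-3/7 induction in the same wells.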

The target of test [18] is Nuclear receptor subfamily 1 group I member 2 (Rattus norvegicus) (UniProt Q9R1A7). The experiment in a line: Rat pregnane X receptor (rPXR) activation by small molecules, qHTS assay (AID 1346983). Note: nearly all actives have a fitted effect of over 20% in size. As to conditions: rPXR luciferase reporter cells, One-Glo luminescence, 24 h; max activation: hits give high values. The procedure, abridged: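 Cell-based rPXR activation assay: rPXR cells, 2,000 per well, rested 5hr at 37 C, then exposed to compounds in DMSO for 24 hr at 37 C. Luciferase activity read by One-Glo luminescence after 30 min at room temperature.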

Test [19] deals with Nuclear receptor subfamily 1 group I member 2 (Homo sapiens) (UniProt O75469). Nature of the test: CYP3A4 induction through human pregnane X receptor (PXR) by small molecules, qHTS assay (AID 1346984). Note: nearly all actives have a fitted effect of over 40% in size. The procedure, abridged:
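Induction measured in HepG2-based DPX-2 cells co-expressing human PXR and a CYP3A4 promoter-driven luciferase. After a 24-hour compound exposure, cells received CYP3A4 luciferin substrate at 3uM final for 3 hours, and light output was then recorded.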

Test [20] has the same target. Nature of the test: Human pregnane X receptor (PXR) activation by small molecules, qHTS assay (AID 1346985). Note: nearly all actives have a fitted effect of over 40% in size. The method, boiled down:
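DPX-2 cells (HepG2 co-transfected with a PXR response element and a CYP3A4-promoter luciferase construct) were seeded at 2,000 per well, rested 5 hr at 37C, then exposed to DMSO-dissolved compounds for 24 hr. Activation was read as luciferase luminescence.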

“And” between values parts separate entries of the source, which are not always exact repeats. Equal entries are not always repeated. Values without a mark were called inactive. Records with an inconclusive call do not appear. The source made the active and inactive calls. Unless noted, calls come from the whole dose curve; as a rule, active = well fitted curve in the direction sought with a large enough effect in the repeat runs; inconclusive = weak or mixed curves; inactive = no such curve, though single readings can be large; an effect the other way counts as inactive or inconclusive.
% is set by controls: 0 for no effect and ±100 for the full control effect.

Sequence of Cytochrome P450 2D6 (Homo sapiens) (P10635 whole entry, looked up): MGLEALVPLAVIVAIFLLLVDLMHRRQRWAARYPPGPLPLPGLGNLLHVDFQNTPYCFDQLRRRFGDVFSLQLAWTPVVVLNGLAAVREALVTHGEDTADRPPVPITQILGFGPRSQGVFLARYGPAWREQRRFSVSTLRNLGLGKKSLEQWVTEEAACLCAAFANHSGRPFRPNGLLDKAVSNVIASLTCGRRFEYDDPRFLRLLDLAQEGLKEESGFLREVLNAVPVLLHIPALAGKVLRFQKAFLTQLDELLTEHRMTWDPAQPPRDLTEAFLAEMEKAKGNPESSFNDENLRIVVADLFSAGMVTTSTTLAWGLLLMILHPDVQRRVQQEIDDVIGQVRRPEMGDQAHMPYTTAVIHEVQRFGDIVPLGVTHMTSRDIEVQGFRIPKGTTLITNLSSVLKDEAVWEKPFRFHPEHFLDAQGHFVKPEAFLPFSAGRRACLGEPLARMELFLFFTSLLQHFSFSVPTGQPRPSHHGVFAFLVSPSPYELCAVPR
Sequence of Cytochrome P450 2C19 (Homo sapiens) (P33261 whole entry, looked up): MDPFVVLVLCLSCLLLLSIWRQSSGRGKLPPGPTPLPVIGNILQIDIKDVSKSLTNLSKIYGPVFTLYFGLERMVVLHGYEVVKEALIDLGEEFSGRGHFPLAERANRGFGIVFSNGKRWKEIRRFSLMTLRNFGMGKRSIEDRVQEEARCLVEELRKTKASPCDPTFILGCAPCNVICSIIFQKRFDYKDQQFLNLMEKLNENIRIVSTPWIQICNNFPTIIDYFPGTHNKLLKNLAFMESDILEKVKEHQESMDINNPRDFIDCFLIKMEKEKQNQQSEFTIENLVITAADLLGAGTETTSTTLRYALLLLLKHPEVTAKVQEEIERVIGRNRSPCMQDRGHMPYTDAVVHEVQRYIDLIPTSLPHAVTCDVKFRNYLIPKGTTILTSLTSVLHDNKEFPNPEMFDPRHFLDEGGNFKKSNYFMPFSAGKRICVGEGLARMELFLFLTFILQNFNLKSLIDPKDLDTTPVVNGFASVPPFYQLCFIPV
Sequence of Nuclear receptor subfamily 1 group I member 2 (Homo sapiens) (O75469 whole entry, looked up): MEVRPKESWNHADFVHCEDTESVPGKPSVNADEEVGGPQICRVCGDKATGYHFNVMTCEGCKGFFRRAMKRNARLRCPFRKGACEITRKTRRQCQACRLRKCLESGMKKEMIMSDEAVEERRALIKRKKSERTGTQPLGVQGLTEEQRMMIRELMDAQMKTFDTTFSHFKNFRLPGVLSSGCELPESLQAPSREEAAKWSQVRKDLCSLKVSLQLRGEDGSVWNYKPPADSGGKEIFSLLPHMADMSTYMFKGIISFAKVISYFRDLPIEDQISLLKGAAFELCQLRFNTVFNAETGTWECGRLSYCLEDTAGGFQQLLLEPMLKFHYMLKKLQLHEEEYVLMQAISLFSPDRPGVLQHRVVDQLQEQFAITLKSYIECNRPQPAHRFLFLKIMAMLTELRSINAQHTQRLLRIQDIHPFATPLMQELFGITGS
Sequence of Thyrotropin-releasing hormone receptor (Homo sapiens) (P34981 whole entry, looked up): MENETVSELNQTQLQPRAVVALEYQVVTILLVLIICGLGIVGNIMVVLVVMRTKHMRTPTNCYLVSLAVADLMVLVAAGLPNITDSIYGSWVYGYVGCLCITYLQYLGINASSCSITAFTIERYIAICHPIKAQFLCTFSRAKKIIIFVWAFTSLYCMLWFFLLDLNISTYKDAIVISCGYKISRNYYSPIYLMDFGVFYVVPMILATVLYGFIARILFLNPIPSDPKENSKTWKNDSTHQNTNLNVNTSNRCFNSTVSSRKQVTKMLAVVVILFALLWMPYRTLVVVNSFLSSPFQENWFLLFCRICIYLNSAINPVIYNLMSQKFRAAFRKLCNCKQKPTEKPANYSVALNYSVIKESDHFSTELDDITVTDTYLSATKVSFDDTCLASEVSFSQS
Sequence of Progesterone receptor (Homo sapiens) (P06401 whole entry, looked up): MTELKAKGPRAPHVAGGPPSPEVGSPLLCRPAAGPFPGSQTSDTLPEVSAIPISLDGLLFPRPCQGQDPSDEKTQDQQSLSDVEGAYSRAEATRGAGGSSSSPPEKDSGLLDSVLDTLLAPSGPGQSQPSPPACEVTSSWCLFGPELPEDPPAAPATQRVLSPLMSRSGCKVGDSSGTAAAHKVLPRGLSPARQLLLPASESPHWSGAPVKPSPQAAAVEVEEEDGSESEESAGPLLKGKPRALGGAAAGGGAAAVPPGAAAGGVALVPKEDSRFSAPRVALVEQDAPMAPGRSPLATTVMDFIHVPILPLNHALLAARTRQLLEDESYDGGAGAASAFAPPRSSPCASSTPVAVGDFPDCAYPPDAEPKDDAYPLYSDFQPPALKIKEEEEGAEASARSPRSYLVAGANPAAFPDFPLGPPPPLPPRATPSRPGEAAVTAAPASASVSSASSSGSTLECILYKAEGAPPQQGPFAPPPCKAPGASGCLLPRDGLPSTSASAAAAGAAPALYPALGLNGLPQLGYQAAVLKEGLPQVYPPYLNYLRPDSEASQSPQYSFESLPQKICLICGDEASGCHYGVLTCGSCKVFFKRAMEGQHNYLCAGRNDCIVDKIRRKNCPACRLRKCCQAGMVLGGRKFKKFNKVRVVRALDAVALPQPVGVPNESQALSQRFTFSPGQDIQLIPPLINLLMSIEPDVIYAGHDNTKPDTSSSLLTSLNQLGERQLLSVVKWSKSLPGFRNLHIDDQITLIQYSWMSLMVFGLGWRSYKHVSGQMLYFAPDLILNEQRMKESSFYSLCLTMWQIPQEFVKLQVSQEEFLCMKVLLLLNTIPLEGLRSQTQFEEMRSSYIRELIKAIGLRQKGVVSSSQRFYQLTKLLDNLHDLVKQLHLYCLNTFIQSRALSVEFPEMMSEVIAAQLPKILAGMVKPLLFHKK
Sequence of Nuclear receptor subfamily 1 group I member 2 (Rattus norvegicus) (Q9R1A7 whole entry, looked up): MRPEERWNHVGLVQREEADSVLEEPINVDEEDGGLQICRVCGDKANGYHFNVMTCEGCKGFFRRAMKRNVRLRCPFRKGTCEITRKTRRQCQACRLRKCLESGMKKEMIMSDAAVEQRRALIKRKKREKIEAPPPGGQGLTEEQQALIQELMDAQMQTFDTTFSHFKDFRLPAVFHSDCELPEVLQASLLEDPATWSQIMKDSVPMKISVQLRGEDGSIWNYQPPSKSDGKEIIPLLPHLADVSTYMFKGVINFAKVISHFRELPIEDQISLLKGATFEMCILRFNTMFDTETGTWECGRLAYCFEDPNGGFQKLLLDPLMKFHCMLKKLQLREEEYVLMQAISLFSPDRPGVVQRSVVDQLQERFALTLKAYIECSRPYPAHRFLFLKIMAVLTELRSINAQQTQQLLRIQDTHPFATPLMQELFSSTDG

In the case of `C/C=C/C(=O)C1=C(C)CCCC1(C)C`, in test [1], the call was inactive. The Potency entry in test [2], in [3], in [4], in test [5], in test [6] and in [7] was “inactive” in each case. Besides, the Potency entry in test [8], in test [9], in [10] and in test [11] was “inactive” in each case. Moreover, in [12], the Potency was 79.6 µM (active).
Consider `Clc1nc2ccccc2s1`, for which the compound was called inactive in test [1]. Further, the Potency result in test [13], in [14], in test [3], in test [4], in test [5] and in test [6] was “inactive” throughout. In addition, the Potency entry in [7], in test [8], in [9], in test [10], in [15] and in test [16] was “inactive” each time. The Potency entry in [11] is “inactive”.
Take `CC(=O)Oc1ccc(C2(c3ccc(OC(C)=O)cc3)C(=O)Nc3ccccc32)cc1`: the compound was called inactive in test [1]. In addition, the Potency entry in test [2], in test [3], in [4], in test [5], in test [8] and in [9] was “inactive” each time. The Potency entry in test [10], in [17], in [16], in test [19] and in test [20] was “inactive” each time. Moreover, the max activation in test [18] is -4.61% and -2.34%. Also, the Potency in test [12] is 11 µM (active).
Consider `C=CC(C)(CCC=C(C)C)OC(=O)/C=C/c1ccccc1` (stereo unspecified), for which the compound was classed as inactive in [1]. In addition, the Potency entry in test [13], in test [14], in [4], in test [5], in test [6] and in test [7] was “inactive” in each case. Further, the Potency result in test [8], in test [9], in [10] and in test [17] was “inactive” throughout. In addition, the Potency is 61.1 µM (active) in test [16] and 6.33 µM (active) in test [12].
For `Cc1c(C(=O)O)cccc1[N+](=O)[O-]`, the compound was classed as inactive in [1]. In addition, the Potency entry in test [2], in [3], in test [4], in test [5], in test [6] and in [8] was “inactive” in each case. The Potency entry in test [9], in [10], in [15], in test [17], in test [16] and in test [11] was “inactive” in each case. The Potency result in test [12] was “inactive”.
With `CC(C)c1cccc(C(C)C)c1N1C(=O)c2ccc(O)cc2C1=O`, in test [1], the compound was classed as inactive. Moreover, the Potency in test [2] is 6.11 µM (active); in [16] it was 27.3 µM (active); in test [11], 31.7 µM (active); in test [12], 39.9 µM (active). For the same compound, the Potency entry in [3], in test [4], in test [6], in test [7], in test [8] and in test [15] was “inactive” each time.
As for `NC1(c2ccc(-c3nc4ccn5c(=O)[nH]nc5c4cc3-c3ccccc3)cc2)CCC1`, in test [1], the outcome was inactive. The Potency result in test [2], in [3], in test [4], in test [9], in test [15] and in test [11] was “inactive” each time. In addition, the Potency result in test [12] is “inactive”. For the same compound, the Potency in test [8] and in [10] was 26.6 µM (active) each time.
Regarding `Nc1cc(Cl)c([N+](=O)[O-])cc1O`, the call in [1] was inactive. The Potency result in test [13], in test [14], in test [3], in [4], in test [5] and in test [7] was “inactive” throughout. Moreover, the Potency entry in test [9], in [15], in test [11] and in test [12] was “inactive” throughout. For the same compound, the Potency is 68 µM (active) in [10] and 54 µM (active) in test [16].

Values taken from PubChem BioAssay (Tox21).
